Counter-ions that a name gives are not always drawn.

The assay concerns replication-induced senescent mouse newborn dermal fibroblasts (NBF). As to the kind of experiment: relative cell viability of senescent cells (fraction); higher = less killing of senescent cells. As to conditions: 1 µM; 3 days. As to the method: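 Replication-induced senescent newborn mouse skin fibroblasts (NBFs) in 24-well plates were treated with a Selleck FDA-approved drug library at 1 µM for 3 days.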
In turn, `Clc1ccc(C(c2ccccc2Cl)C(Cl)Cl)cc1` (stereo unspecified) [Mitotane] had a relative cell viability of 1.16.

Molecule `CCCc1nn(C)c2c(=O)[nH]c(-c3cc(S(=O)(=O)N4CCN(C)CC4)ccc3OCC)nc12` [Sildenafil Citrate] came in with a relative cell viability of 0.891.

`Clc1ccc(Nc2nnc(Cc3ccncc3)c3ccccc23)cc1` [Vatalanib (PTK787) 2HCl] yielded a relative cell viability of 0.741.

For the molecule `CC[C@H]1OC(=O)[C@H](C)[C@@H](O[C@H]2C[C@@](C)(OC)[C@@H](O)[C@H](C)O2)[C@H](C)[C@@H](O[C@@H]2O[C@H](C)C[C@H](N(C)C)[C@H]2O)[C@](C)(O)C[C@@H](C)C(=O)[C@H](C)[C@@H](O)[C@]1(C)O` [Erythromycin], the relative cell viability came to 0.796.

Molecule `O=C(Nc1cccc2c(=O)cc(-c3nnn[nH]3)oc12)c1ccc(OCCCCc2ccccc2)cc1` [Pranlukast] showed a relative cell viability of 1.01.

Molecule `CN1CCN(CCOc2cc(OC3CCOCC3)c3c(Nc4c(Cl)ccc5c4OCO5)ncnc3c2)CC1` [Saracatinib (AZD0530)] yielded a relative cell viability of 0.626.

The molecule `CNC(=O)c1ccccc1Sc1ccc2c(/C=C/c3ccccn3)n[nH]c2c1` [Axitinib] displayed a relative cell viability of 0.908.

For `COc1ccc(CC2c3cc(OC)c(OC)cc3CC[N+]2(C)CCC(=O)OCCCCCOC(=O)CC[N+]2(C)CCc3cc(OC)c(OC)cc3C2Cc2ccc(OC)c(OC)c2)cc1OC` (stereo unspecified) [Atracurium Besylate], the relative cell viability was determined as 1.07.

As to `Nc1cccc2c1CN(C1CCC(=O)NC1=O)C2=O` (stereo unspecified) [Lenalidomide (CC-5013)], the relative cell viability came out at 1.04.

Regarding `COc1cc(Nc2nc3ccccc3nc2NS(=O)(=O)c2ccc(NC(=O)c3ccc(C)c(OC)c3)cc2)cc(OC)c1`, the relative cell viability is 0.969.

As to `NC(=O)N1c2ccccc2CC(=O)c2ccccc21` [Oxcarbazepine], the relative cell viability worked out at 0.905.

On to `Cn1c(=O)c2c(ncn2CC(O)CO)n(C)c1=O` (stereo unspecified) [Dyphylline], for which the relative cell viability was determined as 0.335.

For the molecule `C[N+]1(C)[C@@H]2C[C@@H](OC(=O)C(O)(c3cccs3)c3cccs3)C[C@H]1[C@@H]1O[C@@H]12` [Tiotropium Bromide hydrate], the relative cell viability turned out to be 1.07.

Turning to `COc1ccc2[nH]c([S@@+]([O-])Cc3ncc(C)c(OC)c3C)nc2c1` [NEXIUM (esomeprazole magnesium)], the relative cell viability came out at 1.07.

`NCCCCCC(=O)O` [(6-)ε-Aminocaproic acid]: the relative cell viability was determined as 0.983.

`CCN(CC)CC#CCOC(=O)C(O)(c1ccccc1)C1CCCCC1` (stereo unspecified) [Oxybutynin] registered a relative cell viability of 0.938.

Turning to `Nc1nc(=O)[nH]cc1F` [Flucytosine], the relative cell viability worked out at 0.996.

For `O=C1[C@H](CC[C@H](O)c2ccc(F)cc2)[C@@H](c2ccc(O)cc2)N1c1ccc(F)cc1` [Ezetimibe], the relative cell viability stood at 0.901.

The molecule `CO[C@H]1C[C@@H]2CC[C@@H](C)[C@@](O)(O2)C(=O)C(=O)N2CCCC[C@H]2C(=O)O[C@H]([C@H](C)C[C@@H]2CC[C@@H](OCCO)[C@H](OC)C2)CC(=O)[C@H](C)/C=C(\C)[C@@H](O)[C@@H](OC)C(=O)[C@H](C)C[C@H](C)/C=C/C=C/C=C/1C` [Everolimus (RAD001)] gave a relative cell viability of 0.765.

In the case of `COc1ccc2cc([C@H](C)C(=O)O)ccc2c1` [Naproxen Sodium], the relative cell viability was found to be 0.686.

In turn, `COC(=O)[C@@H]1CC2=CC(=O)CC[C@]2(C)[C@@]23O[C@@H]2C[C@@]2(C)[C@@H](CC[C@@]24CCC(=O)O4)[C@H]13` [Eplerenone] had a relative cell viability of 0.925.

With `COc1ccccc1OCCNCC(O)COc1cccc2[nH]c3ccccc3c12` (stereo unspecified) [Carvedilol], the relative cell viability was determined as 1.14.

Molecule `O=C(O)c1cccnc1` [Nicotinic Acid] had a relative cell viability of 0.937.

The molecule `COc1nc(N)nc2c1ncn2[C@@H]1O[C@H](CO)[C@@H](O)[C@@H]1O` [Nelarabine] had a relative cell viability of 1.08.

`CC(C)C[C@H](NC(=O)[C@@H](NC(=O)c1cccc(-c2ccccc2)n1)[C@@H](C)O)B(O)O` had a relative cell viability of 1.1.

For the molecule `C[C@@H]1C/C=C/C=C/C=C/C=C/[C@H](O[C@@H]2O[C@H](C)[C@@H](O)[C@H](N)[C@@H]2O)C[C@@H]2O[C@](O)(C[C@@H](O)C[C@H]3O[C@@H]3/C=C/C(=O)O1)C[C@H](O)[C@H]2C(=O)O` [Natamycin], the relative cell viability worked out at 0.0794.

Source of the values: the supplement of paper PMC7184167.
